The record followed here is PubChem BioAssay (NCATS).

Experiment [1] deals with Glutathione peroxidase 1 (Homo sapiens) (UniProt P07203). Description: Primary qHTS Assay for Inhibitors of Recombinant Selenoprotein Glutathione Peroxidase 1 (GPX1) (AID 1845191). Note: nearly all actives have a fitted effect of over 65% in size. Note: potency is the fitted concentration of half-maximal effect. Particulars: recombinant GPX1, GR-coupled NADPH fluorescence, 15 min; series mostly up to 48.8 µM. Put shortly:
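NADPH consumption tracked by fluorescence at 340/450 nm between t=0 and t=15 min, room temperature. Final mix: 10 nM GPX1, 100 nM glutathione reductase, 1 mM GSH, 0.5 mM NADPH, 0.5 mM cumene hydroperoxide, 0.01% BSA; 30 min compound–enzyme preincubation.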
Background: In qHTS, concentration-response curves come from the screen itself.

Experiment [2] concerns the target Phospholipid hydroperoxide glutathione peroxidase GPX4 (Homo sapiens) (UniProt P36969). The experiment in a line: Primary qHTS Assay for Inhibitors of Recombinant Selenoprotein Glutathione Peroxidase 4 (GPX4) (AID 1845192). For activity change, negative = inhibition: % is set by controls: 0 for no effect and ±100 for the full control effect. Note: nearly all actives have a fitted effect of over 65% in size. Note: potency is the fitted concentration of half-maximal effect. Particulars: recombinant GPX4, GR-coupled NADPH fluorescence, 15 min; series mostly up to 50 µM. Put shortly:
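NADPH consumption followed by fluorescence at 340/450 nm, t=0 and after 15 min at room temperature. Reaction started with cumene hydroperoxide (0.5 mM final) after 30 min compound–GPX4 preincubation; final 200 nM GPX4, 100 nM GR, 1 mM GSH, 0.5 mM NADPH.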

The target of experiment [3] is Luciferin 4-monooxygenase (Photinus pyralis) (UniProt P08659). The experiment in a line: Primary firefly luciferase (FLuc) qHTS assay for identification of artifact compounds. (AID 1845220).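 For activity change, negative = inhibition: plate controls were DMSO vehicle for no effect and no enzyme for full effect.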 Note: nearly all actives have a fitted effect of over 60% in size. To be noted: purified firefly luciferase, luminescence, 5 min; series mostly up to 54.1 µM. Put shortly: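 Compounds sat 15 min at room temperature with 10 uM luciferin and 10 uM ATP (pH 7.6 Tris acetate). Firefly luciferase (10 nM final) was then added, and luminescence was read 5 min later. Data normalized to no-enzyme and DMSO controls were Hill-fitted.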

Experiment [4] can be described thus: Primary fluorescence-based thiol-reactive (MSTI) qHTS assay for identification of artifact compounds. (AID 1845221).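 Note: thiol-reactive compounds lower the probe fluorescence signal; nearly all actives have a fitted effect of over 65% in size.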 Particulars: MSTI thiol-reactivity probe, 1 h; series mostly up to 53.8 µM. Put shortly:
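Reactivity toward the thiol probe MSTI (4 uM) is scored by fluorescence at Ex/Em 525/598 nm after 1 h at room temperature. Acetyl-MSTI and MSTI define the activity scale.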

Structures are written as SMILES. Records with an inconclusive call do not appear. The source holds several records for some structures; these can differ, active in one and inactive in another. The source made the active and inactive calls. Calls come from the whole dose curve; as a rule, active = well fitted curve in the direction sought with a large enough effect; inconclusive = small, poorly fitted or top-dose-only effect, or another doubt; inactive = no such curve, though single readings can be large; an effect the other way counts as inactive or inconclusive.

Sequence of Glutathione peroxidase 1 (Homo sapiens) (P07203 whole entry, looked up): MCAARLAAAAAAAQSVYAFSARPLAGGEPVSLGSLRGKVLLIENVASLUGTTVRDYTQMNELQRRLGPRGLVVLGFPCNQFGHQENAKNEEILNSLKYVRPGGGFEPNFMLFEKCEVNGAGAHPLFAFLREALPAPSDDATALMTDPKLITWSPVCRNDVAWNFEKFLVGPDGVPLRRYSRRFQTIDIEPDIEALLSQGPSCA
Sequence of Phospholipid hydroperoxide glutathione peroxidase GPX4 (Homo sapiens) (P36969 whole entry, looked up): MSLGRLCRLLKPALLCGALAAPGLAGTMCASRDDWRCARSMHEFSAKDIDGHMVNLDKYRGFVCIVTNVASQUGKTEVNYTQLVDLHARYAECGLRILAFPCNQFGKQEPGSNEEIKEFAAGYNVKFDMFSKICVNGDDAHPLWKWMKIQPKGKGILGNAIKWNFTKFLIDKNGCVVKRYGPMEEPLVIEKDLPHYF

Take `CCCCCCCCCCCCCC(=O)N[C@H](CO)[C@H](O)c1ccc([N+](=O)[O-])cc1`: the Potency entry in experiment [1] and in experiment [2] was “inactive” each time.

In the case of `COc1cc(F)c(C(C)C)cc1-c1ccc(C(F)(F)F)cc1CN1C(=O)O[C@H](c2cc(C(F)(F)F)cc(C(F)(F)F)c2)[C@@H]1C`, the Potency result in experiment [1] and in experiment [2] was “inactive” in each case.

For `Nc1ncnc2c1ncn2[C@@H]1O[C@H](CO)[C@@H](O)[C@@H]1O`, the Potency entry in experiment [1] and in experiment [2] was “inactive” each time.

In the case of `CCCCCCCCCCCCCCCC(=O)O[C@H]1[C@@H](O)[C@@H](O)[C@@H]([C@H](NC(=O)[C@@H]2C[C@@H](CCC)CN2C)[C@H](C)Cl)O[C@@H]1SC`, the Potency result in experiment [1] and in experiment [2] was “inactive” throughout.

As for `COc1c(C)cnc(Cn2cnc3c(Cl)nc(N)nc32)c1C`, the Potency result in experiment [1] and in experiment [2] was “inactive” each time.

Turning to `COc1ccc(CCN(C)CCCOc2ccc(S(=O)(=O)c3[nH]c4ccccc4c3C(C)C)cc2)cc1OC`, the Potency result in experiment [1] and in experiment [2] was “inactive” each time.

Turning to `CCCC1OC2C[C@@H]3[C@H]4CCC5=CC(=O)C=C[C@]5(C)[C@H]4C(O)C[C@]3(C)[C@]2(C(=O)CO)O1` (stereo partly drawn), the Potency result in experiment [1] and in experiment [2] was “inactive” in each case.

`CC(C)C[C@@H](N)[C@H](O)C(=O)N[C@H](C(=O)N[C@H](C(=O)N[C@@H](CC(=O)O)C(=O)O)C(C)C)C(C)C`: the Potency result in experiment [1] and in experiment [2] was “inactive” each time.

For the compound `CCc1cc(-c2n[nH]c(C)c2-c2ccc3c(c2)OCCO3)c(O)cc1O`, the Potency result in experiment [1] and in experiment [2] was “inactive” in each case.

As for `C[C@@H]1C[C@H]2[C@@H]3CCC4=CC(=O)C=C[C@]4(C)[C@@]3(F)[C@@H](O)C[C@]2(C)[C@@]1(O)C(=O)CO`, the Potency result in experiment [1] and in experiment [2] was “inactive” throughout.

As to `Cn1cc(-c2ccc3nnc(Sc4ccc5ncccc5c4)n3n2)cn1`, the Potency result in experiment [1] and in experiment [2] was “inactive” throughout.

As for `CO[C@@H]1C(N(C)C(=O)c2ccccc2)C[C@H]2O[C@]1(C)n1c3ccccc3c3c4c(c5c6ccccc6n2c5c31)C(=O)NC4=O` (stereo partly drawn), in experiment [1], the Potency result is “inactive”. Further, the Potency in experiment [2] was 18 µM (active).

`CN(C)N=Nc1nc[nH]c1C(N)=O`: the Potency entry in experiment [1] and in experiment [2] was “inactive” in each case.

On to `CSc1cccc(Nc2ncc3cc(-c4c(Cl)cccc4Cl)c(=O)n(C)c3n2)c1`, for which the Potency entry in experiment [1] and in experiment [2] was “inactive” throughout.

Take `Cc1cn([C@@H]2C[C@@H](O)[C@H](CO)O2)c(=O)[nH]c1=O`: the Potency result in experiment [1] and in experiment [2] was “inactive” in each case.

On to `CN(C)c1ccccc1CN1CCCN(Cc2ccccc2N(C)C)C1c1ccncc1`, for which the Potency result in experiment [1] and in experiment [2] was “inactive” throughout.

As for `COC(=O)[C@H](c1ccccc1Cl)N1CCc2sccc2C1`, the Potency entry in experiment [1] and in experiment [2] was “inactive” in each case.

With `COc1cc2nccc(Oc3ccc(NC(=O)Nc4ccc(F)cc4F)c(F)c3)c2cc1OC`, the Potency result in experiment [1] and in experiment [2] was “inactive” in each case.

With `CN1CCN2c3ncccc3Cc3ccccc3C2C1` (stereo not drawn), the Potency result in experiment [1] and in experiment [2] was “inactive” throughout.

Take `CCC(C)SSc1ncc[nH]1` (stereo not drawn): the Potency result in experiment [1] and in experiment [2] was “inactive” throughout.

`CCOC(=O)[C@@H](N)CCC(=O)N[C@@H](CSCc1ccccc1)C(=O)N[C@@H](C(=O)OCC)c1ccccc1`: the Potency entry in experiment [1] and in experiment [2] was “inactive” throughout.

Consider `COc1ccnc(CS(=O)c2nc3ccc(OC(F)F)cc3[nH]2)c1OC` (stereo not drawn), for which the Potency is 9.04 µM (active) and inactive in experiment [1]; 16.1 µM (active) in experiment [2].

With `CN1C(=O)C[C@H](C(=O)N[C@@H](Cc2cnc[nH]2)C(=O)N2CCC[C@@H]2C(N)=O)NC1=O`, the Potency entry in experiment [1] and in experiment [2] was “inactive” in each case.

With `C[C@]12CC[C@@H]3c4ccc(O)cc4CC[C@H]3[C@H]1[C@@H](O)[C@@H](O)[C@H]2O`, the Potency result in experiment [1] and in experiment [2] was “inactive” throughout.

For the compound `CC[C@]1(O)C[C@H]2CN(CCC3=c4ccccc4=N[C]3[C@@](C(=O)OC)(c3cc4c(cc3OC)N(C)[C@H]3[C@@](O)(C(N)=O)[C@H](O)[C@]5(CC)C=CCN6CC[C@]43[C@@H]65)C2)C1`, the Potency result in experiment [1] and in experiment [2] was “inactive” each time.

As to `Cc1nn(Cc2ccccc2Cl)c(C)c1CN(C)CC(O)COc1ccc(Cl)cc1` (stereo not drawn), the Potency result in experiment [1] and in experiment [2] was “inactive” in each case.

As to `COc1cc2c(cc1Cc1cccc(Cl)c1F)c(=O)c(C(=O)O)cn2[C@H](CO)C(C)C`, in experiment [1], the Potency entry was “inactive”. In addition, the Potency in experiment [2] is 11.2 µM (active).

`CC1=C(CC(=O)O)c2cc(F)ccc2C1=Cc1ccc(S(C)=O)cc1` (stereo not drawn): the Potency entry in experiment [1] and in experiment [2] was “inactive” each time.

For `OC(c1cc(C(F)(F)F)nc2c(C(F)(F)F)cccc12)C1CCCCN1` (stereo not drawn), the Potency entry in experiment [1] and in experiment [2] was “inactive” in each case.

Consider `CC(C)Oc1cc(Nc2nc(N[C@@H](C)c3ccc(F)cn3)ncc2Cl)[nH]n1`, for which the Potency entry in experiment [1] and in experiment [2] was “inactive” each time.

In the case of `Cc1ccc2c(=O)c3cccc(CC(=O)O)c3oc2c1C`, the Potency result in experiment [1] and in experiment [2] was “inactive” each time.

On to `O=C1NC(=O)C(c2cnc3ccccn23)=C1c1cn2c3c(cccc13)CN(C(=O)N1CCOCC1)CC2`, for which the Potency result in experiment [1], in experiment [2] and in experiment [3] was “inactive” in each case.

Turning to `O=C(c1ccc(C(=O)N2CCC(N3CCCC3)CC2)c(Nc2ccccc2)c1)N1CCC(N2CCCC2)CC1`, the Potency entry in experiment [1], in experiment [2] and in experiment [3] was “inactive” each time.

Consider `CN[C@@H](C)[C@H]1[C@H](O)C[C@@]2(C)[C@@H]3CC[C@H]4C(C)(C)[C@@H](NC)CC[C@@]45C[C@@]35CC[C@]12C`, for which the outcome in experiment [1] is “inactive [at 9.52 µM]”. In addition, the activity change, negative = inhibition was -4.33% [at 9.73 µM] (inactive) in experiment [2] and 1.81% [at 11.6 µM] (inactive) in experiment [3]. The activity change, negative = thiol reactive in experiment [4] was 7.61% [at 11.5 µM] (inactive).

Consider `Cc1cccc(-c2[nH]c(C(C)(C)C)nc2-c2ccc3c(c2)OCO3)n1`, for which the Potency result in experiment [1] and in experiment [2] was “inactive” throughout.

As for `CNC(=O)c1cc(Oc2ccc(NC(=O)Nc3ccc(Cl)c(C(F)(F)F)c3)c(F)c2)ccn1`, the Potency result in experiment [1], in experiment [2], in experiment [3] and in experiment [4] was “inactive” each time.

Turning to `CC1=C(C(=O)Nc2cc3cn[nH]c3cc2F)C(c2ccc(C(F)(F)F)cc2)CC(=O)N1` (stereo not drawn), the Potency result in experiment [1], in experiment [2], in experiment [3] and in experiment [4] was “inactive” in each case.

With `N#Cc1c(N(CC(=O)O)CC(=O)O)sc(C(=O)O)c1CC(=O)O`, the Potency entry in experiment [1] is “inactive”. Further, in experiment [2], the activity change, negative = inhibition was 4.92% [at 0.409 µM] (inactive).

On to `CCN1CCN(c2ccc(Nc3cc(N(C)C(=O)Nc4c(Cl)c(OC)cc(OC)c4Cl)ncn3)cc2)CC1`, for which the Potency entry in experiment [1], in experiment [2] and in experiment [3] was “inactive” throughout.

Turning to `CN1CCC(COc2cnc(-c3cccc(Cn4nc(-c5cccc(C#N)c5)ccc4=O)c3)nc2)CC1`, the Potency entry in experiment [1], in experiment [2], in experiment [3] and in experiment [4] was “inactive” in each case.

With `c1ccc(CNc2nc(N3CCOc4ccccc43)nc3c2CCCC3)cc1`, the Potency entry in experiment [1], in experiment [2] and in experiment [3] was “inactive” in each case.

`O=C(O)c1ccc(O)c2ncc(N3CCOCC3)cc12`: the Potency result in experiment [1] and in experiment [2] was “inactive” throughout.

On to `Cc1cnc(-c2cc(N3CCN(C(=O)CCS(C)(=O)=O)CC3)ncc2Cl)c(C)c1`, for which the Potency result in experiment [1], in experiment [2], in experiment [3] and in experiment [4] was “inactive” each time.

In the case of `Nc1ccc(-c2ccc3ncc4ccc(=O)n(-c5cccc(C(F)(F)F)c5)c4c3c2)cn1`, the Potency entry in experiment [1], in experiment [2], in experiment [3] and in experiment [4] was “inactive” in each case.

As for `COc1nccc(-c2c(-c3ccc(F)cc3)ncn2C2CCC(O)CC2)n1` (stereo not drawn), the Potency entry in experiment [1], in experiment [2], in experiment [3] and in experiment [4] was “inactive” in each case.
